The values below come from publication PMC11006913.

Numbering of substitutions follows the chain as printed.

Holding throughout (test): PBM; 200 nM protein, PBS
Conditions in all cases: dsDNA, one strand shown

Assay [1] deals with HOXD13 (Homo sapiens, UniProt P35453 263-343, T313R).
Assay [2] concerns the target HOXD13 (Homo sapiens, UniProt P35453 263-343).
The target in assay [3] is HOXD13 (Homo sapiens, UniProt P35453 263-343, T313A).
Assay [4] concerns the target T1, NKX2-6 (Homo sapiens, UniProt A6NCS4 118-204).
T1 sequence: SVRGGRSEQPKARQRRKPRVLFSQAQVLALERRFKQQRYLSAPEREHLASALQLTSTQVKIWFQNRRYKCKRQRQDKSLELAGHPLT

In assay [5] the target is T2, SIX6 (Homo sapiens, UniProt O95475 114-200, T165A).
T2 sequence: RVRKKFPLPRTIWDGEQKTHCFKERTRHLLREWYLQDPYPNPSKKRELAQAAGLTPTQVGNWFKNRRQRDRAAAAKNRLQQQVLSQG

Assay [6] deals with HOXC9 (Homo sapiens, UniProt P31274 178-260, R222W).
In assay [7] the target is CRX (Homo sapiens, UniProt O43186 26-111, R41L).
The target of assay [8] is ALX3 (Homo sapiens, UniProt O95076 139-225, N203S).
Assay [9] concerns the target T3, NKX2-6 (Homo sapiens, UniProt A6NCS4 118-204, F151L).
T3 sequence: T1 sequence with F34L

The target in assay [10] is VAX1 (Homo sapiens, UniProt Q5SQQ9 86-172).
Assay [11] has as its target VAX1 (Homo sapiens, UniProt Q5SQQ9 86-172, T142I).
In assay [12] the target is VAX1 (Homo sapiens, UniProt Q5SQQ9 86-172, K157R).
Sequence of VAX1 (Homo sapiens, UniProt Q5SQQ9 86-172, K157R) (Q5SQQ9 86-172 K157R): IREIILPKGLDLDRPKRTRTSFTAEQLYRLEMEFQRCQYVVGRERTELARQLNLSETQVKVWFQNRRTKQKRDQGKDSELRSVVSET

Sequence of HOXD13 (Homo sapiens, UniProt P35453 263-343) (P35453 263-343): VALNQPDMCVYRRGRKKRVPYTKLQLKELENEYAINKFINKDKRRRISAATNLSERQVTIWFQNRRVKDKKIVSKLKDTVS
Sequence of HOXD13 (Homo sapiens, UniProt P35453 263-343, T313R) (P35453 263-343 T313R): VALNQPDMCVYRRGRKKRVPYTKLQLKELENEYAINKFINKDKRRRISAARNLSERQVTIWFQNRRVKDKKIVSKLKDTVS
Sequence of HOXD13 (Homo sapiens, UniProt P35453 263-343, T313A) (P35453 263-343 T313A): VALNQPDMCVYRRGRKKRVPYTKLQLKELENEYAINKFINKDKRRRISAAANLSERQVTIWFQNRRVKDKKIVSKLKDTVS
Sequence of ALX3 (O95076 139-225 N203S): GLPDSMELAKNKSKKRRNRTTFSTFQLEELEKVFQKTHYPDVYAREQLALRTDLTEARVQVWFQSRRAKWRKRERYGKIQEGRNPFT
Sequence of HOXC9 (P31274 178-260 R222W): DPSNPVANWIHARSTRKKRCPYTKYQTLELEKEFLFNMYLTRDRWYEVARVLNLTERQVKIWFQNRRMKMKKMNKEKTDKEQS
Sequence of CRX (O43186 26-111 R41L): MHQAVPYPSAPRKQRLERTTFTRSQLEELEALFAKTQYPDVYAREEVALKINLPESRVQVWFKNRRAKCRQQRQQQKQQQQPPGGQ
Sequence of VAX1 (Homo sapiens, UniProt Q5SQQ9 86-172, T142I) (Q5SQQ9 86-172 T142I): as the sequence (Q5SQQ9 86-172 K157R) above, with T57I, R72K counted along it
Sequence of VAX1 (Homo sapiens, UniProt Q5SQQ9 86-172) (Q5SQQ9 86-172): as the sequence (Q5SQQ9 86-172 K157R) above, with R72K counted along it

In the case of CAATAATC, the binding signal in assay [1] is 10.2 upbm affinity estimate (log intensity, higher = more binding, comparable within an allelic series); in assay [2], 11.2 upbm affinity estimate (log intensity, higher = more binding, comparable within an allelic series); in assay [3] it was 11.1 upbm affinity estimate (log intensity, higher = more binding, comparable within an allelic series).
In the case of GATTATGA, the binding signal in assay [4] was 11.2 upbm affinity estimate (log intensity, higher = more binding, comparable within an allelic series).
Consider GGTGTAAA, for which, in assay [5], the binding signal is 10.4 upbm affinity estimate (log intensity, higher = more binding, comparable within an allelic series).
Still for that read-out and setting: for AAGGTGTA the value was 10.1 upbm affinity estimate (log intensity, higher = more binding, comparable within an allelic series).
On the same count and under the same terms, for GAGTGTCA the value was 10.3 upbm affinity estimate (log intensity, higher = more binding, comparable within an allelic series); for GGTGTAGA, 10.3 upbm affinity estimate (log intensity, higher = more binding, comparable within an allelic series).
On the same count and under the same terms, for ACTGACAC the value was 10.4 upbm affinity estimate (log intensity, higher = more binding, comparable within an allelic series); for TAGTGTCA, 10.4 upbm affinity estimate (log intensity, higher = more binding, comparable within an allelic series).
In the case of ATTGACAC, the binding signal in [5] was 10.5 upbm affinity estimate (log intensity, higher = more binding, comparable within an allelic series).
On the same count and under the same terms, next, AGTGTCAA: 10.3 upbm affinity estimate (log intensity, higher = more binding, comparable within an allelic series); GTGTCACA: 10.7 upbm affinity estimate (log intensity, higher = more binding, comparable within an allelic series).
Still for that read-out and setting: next, AGGGTGTC: 10.5 upbm affinity estimate (log intensity, higher = more binding, comparable within an allelic series).
On to ATATAAAT, for which the binding signal in assay [1] is 10.8 upbm affinity estimate (log intensity, higher = more binding, comparable within an allelic series); in assay [3] it was 11.6 upbm affinity estimate (log intensity, higher = more binding, comparable within an allelic series); in assay [6], 11 upbm affinity estimate (log intensity, higher = more binding, comparable within an allelic series).
Regarding CATATAAA, the binding signal is 10.9 upbm affinity estimate (log intensity, higher = more binding, comparable within an allelic series) in [1]; 12.1 upbm affinity estimate (log intensity, higher = more binding, comparable within an allelic series) in [2]; 11.9 upbm affinity estimate (log intensity, higher = more binding, comparable within an allelic series) in assay [3].
For the sequence GTTATTAA, the binding signal in assay [1] was 10.7 upbm affinity estimate (log intensity, higher = more binding, comparable within an allelic series); in [7] it was 10.4 upbm affinity estimate (log intensity, higher = more binding, comparable within an allelic series); in assay [8], 8.66 upbm affinity estimate (log intensity, higher = more binding, comparable within an allelic series).
As to GACACCGA, in assay [5], the binding signal was 10.4 upbm affinity estimate (log intensity, higher = more binding, comparable within an allelic series).
For the sequence CAATTCAA, in assay [4], the binding signal was 11.8 upbm affinity estimate (log intensity, higher = more binding, comparable within an allelic series).
The same measure, in the same setting: next, CGTAATAA: 11 upbm affinity estimate (log intensity, higher = more binding, comparable within an allelic series).
As to GACACCAA, the binding signal in assay [5] is 10.5 upbm affinity estimate (log intensity, higher = more binding, comparable within an allelic series).
With AAGGTGTC, the binding signal in assay [5] was 10.5 upbm affinity estimate (log intensity, higher = more binding, comparable within an allelic series).
Consider ACGGTCCC, for which the binding signal in assay [1] was 9.51 upbm affinity estimate (log intensity, higher = more binding, comparable within an allelic series); in [2], 9.34 upbm affinity estimate (log intensity, higher = more binding, comparable within an allelic series); in assay [3], 9.69 upbm affinity estimate (log intensity, higher = more binding, comparable within an allelic series).
Consider CTTGACAC, for which the binding signal in assay [5] is 10.3 upbm affinity estimate (log intensity, higher = more binding, comparable within an allelic series).
CGCGGTCA: the binding signal in [4] was 9.54 upbm affinity estimate (log intensity, higher = more binding, comparable within an allelic series); in assay [9], 9.33 upbm affinity estimate (log intensity, higher = more binding, comparable within an allelic series).
As to AGACGGCC, the binding signal in assay [4] is 9.28 upbm affinity estimate (log intensity, higher = more binding, comparable within an allelic series); in assay [9] it was 9.16 upbm affinity estimate (log intensity, higher = more binding, comparable within an allelic series).
As for CGCTTAAG, the binding signal was 12.2 upbm affinity estimate (log intensity, higher = more binding, comparable within an allelic series) in assay [4]; 9.23 upbm affinity estimate (log intensity, higher = more binding, comparable within an allelic series) in [10]; 9.9 upbm affinity estimate (log intensity, higher = more binding, comparable within an allelic series) in [9]; 8.86 upbm affinity estimate (log intensity, higher = more binding, comparable within an allelic series) in [11]; 9.02 upbm affinity estimate (log intensity, higher = more binding, comparable within an allelic series) in assay [12].
Take CGGGATCC: the binding signal was 9.34 upbm affinity estimate (log intensity, higher = more binding, comparable within an allelic series) in assay [4] and 9.34 upbm affinity estimate (log intensity, higher = more binding, comparable within an allelic series) in [9].
Turning to ACACGCGG, the binding signal in assay [4] was 9.54 upbm affinity estimate (log intensity, higher = more binding, comparable within an allelic series); in [9], 9.38 upbm affinity estimate (log intensity, higher = more binding, comparable within an allelic series).
For the sequence AGACGCTG, the binding signal in assay [4] is 9.21 upbm affinity estimate (log intensity, higher = more binding, comparable within an allelic series); in assay [9], 9.48 upbm affinity estimate (log intensity, higher = more binding, comparable within an allelic series).
Turning to GCGACAGC, the binding signal is 9.46 upbm affinity estimate (log intensity, higher = more binding, comparable within an allelic series) in assay [4] and 9.41 upbm affinity estimate (log intensity, higher = more binding, comparable within an allelic series) in [9].
CTTAAGGC: the binding signal was 11.5 upbm affinity estimate (log intensity, higher = more binding, comparable within an allelic series) in assay [4] and 9.76 upbm affinity estimate (log intensity, higher = more binding, comparable within an allelic series) in assay [9].
With AGTATGTA, the binding signal was 11.6 upbm affinity estimate (log intensity, higher = more binding, comparable within an allelic series) in assay [4] and 9.91 upbm affinity estimate (log intensity, higher = more binding, comparable within an allelic series) in [9].
Consider CCGTTGGC, for which the binding signal was 9.2 upbm affinity estimate (log intensity, higher = more binding, comparable within an allelic series) in assay [4] and 9.41 upbm affinity estimate (log intensity, higher = more binding, comparable within an allelic series) in assay [9].
For AAACACTA, the binding signal in [4] was 11.5 upbm affinity estimate (log intensity, higher = more binding, comparable within an allelic series); in assay [9], 9.97 upbm affinity estimate (log intensity, higher = more binding, comparable within an allelic series).
As to CCCAGCAG, the binding signal in [4] was 9.19 upbm affinity estimate (log intensity, higher = more binding, comparable within an allelic series); in [9], 9.49 upbm affinity estimate (log intensity, higher = more binding, comparable within an allelic series).
